SMN2 splice up = qHTS Assay for Enhancers of SMN2 Splice Variant Expression; 210,000 tested, 2.8% active; HEK293 SMN2-luciferase splicing reporter, luminescence, 30-36 h; AID 1458, 2008; Potency, µM (highest dose often 46.1 µM), for inactives: top-dose activity change, positive = activation, usual class: activators; also: % of control where 0% means no effect; nearly all actives have a fitted effect of over 55% in size
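HEK293 cells carry an SMN2 minigene-luciferase reporter in which exon 7 inclusion puts luciferase in frame. Cells were seeded at 2000 cells/well, attached for 10-12 hours, then exposed to compounds for 30-36 hours at 37C before ONE-Glo luminescence.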
Rab9 promoter act = qHTS Assay for Rab9 Promoter Activators; Potency, µM (highest dose often 9.22 µM), without a hit: at the top dose activation, negative = inhibition, actives largely listed as activators; 320,000 tested, 2.8% active; Huh7 Rab9 promoter-luciferase reporter, luminescence, 24 h; also: % of control where 0% means no effect; nearly all actives have a fitted effect of over 60% in size
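Rab9 promoter-driven luciferase in stably transfected Huh7 cells; 1500 cells/well rested 2 h, exposed to compound in DMSO for 24 h at 37 °C, 5% CO2. Luminescence read 10 min after adding luciferase reagent at ambient temperature.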
Luc counter = Counterscreen for Luciferase (Kinase-Glo TM) Inhibition; Luciferin 4-monooxygenase (Photuris pensylvanica), Q27757; Kinase-Glo luciferase, ATP luminescence, 8 min; Potency, µM (highest dose often 38.3 µM), without a hit: top-dose activity change, negative = inhibition, most hits filed as inhibitors; 200,000 tested, 0.28% active; also: % is scaled to controls: 0 for no effect and ±100 for the full control effect; nearly all actives have a fitted effect of over 60% in size
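Substrate mix (final 50 mM imidazole pH 7.2, 50 mM KCl, 7 mM MgCl2, 10 uM ATP, 0.01% Tween 20, 0.05% BSA) plus pin-tool compound, then Kinase-Glo detection mix; 8 min ambient, luminescence read.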
FLuc counter = qHTS profiling assay for firefly luciferase inhibitor/activator using purifed enzyme and Km concentrations of substrates (counterscreen for miR-21 project). Luciferin 4-monooxygenase (Photinus pyralis), P08659. purified FLuc, Km substrates, luminescence inhibition. Potency, µM (series often up to 57.5 µM), for the others: at the highest dose activity change, negative = inhibition, most hits filed as inhibitors. 360,000 tested, 6.9% active. AID 588342, 2011;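 also: plate controls were vehicle for no effect and reference inhibitor for full effect; nearly all actives have a fitted effect of over 55% in size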
Target sequence (P08659 whole entry, looked up): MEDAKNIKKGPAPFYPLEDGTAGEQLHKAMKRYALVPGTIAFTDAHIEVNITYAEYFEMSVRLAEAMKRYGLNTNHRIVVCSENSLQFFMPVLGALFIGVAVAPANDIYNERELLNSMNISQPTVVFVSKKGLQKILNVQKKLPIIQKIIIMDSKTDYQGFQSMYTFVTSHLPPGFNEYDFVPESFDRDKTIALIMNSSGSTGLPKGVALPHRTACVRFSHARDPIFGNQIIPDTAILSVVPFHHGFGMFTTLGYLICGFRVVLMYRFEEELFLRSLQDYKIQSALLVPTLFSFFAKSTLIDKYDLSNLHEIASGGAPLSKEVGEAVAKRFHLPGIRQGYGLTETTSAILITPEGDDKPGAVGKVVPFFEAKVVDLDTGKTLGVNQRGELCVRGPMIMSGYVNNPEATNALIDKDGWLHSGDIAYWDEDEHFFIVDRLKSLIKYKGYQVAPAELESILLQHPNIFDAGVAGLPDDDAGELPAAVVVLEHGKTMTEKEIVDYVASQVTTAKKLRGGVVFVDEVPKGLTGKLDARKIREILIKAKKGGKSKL
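Purified P. pyralis luciferase, 10 nM final, with Km-level 10 uM D-luciferin and 10 uM ATP in 50 mM Tris acetate pH 7.5, 10 mM Mg acetate, 0.01% Tween-20, 0.05% BSA; 6-point qHTS titration about 60 µM downward; luminescence read.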
ELG1 genotox = qHTS screen for small molecules that induce genotoxicity in human embryonic kidney (HEK293T) cells expressing luciferase-tagged ELG1. AID 504466, 2011. 330,000 tested, 1.3% active. Potency, µM (doses to about 46 µM), for the others: at the highest dose activity change, positive = activation, hits mostly activators. HEK293T ELG1-luciferase reporter, luminescence, 16 h; also: % of control where 0% means no effect; nearly all actives have a fitted effect of over 60% in size
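ELG1-luciferase HEK293T cells, 2,000/well; compound pinned in; 16 hr, 37 °C, 5% CO2; ONE-Glo, 30 min RT; luminescence on CCD imager.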
NPC1 prom act = qHTS Assay for NPC1 Promoter Activators; Huh7 NPC1 promoter luciferase reporter, 24 h; Potency, µM (series often up to 9.22 µM), without a hit: at the top dose activation, usual class: activators; 320,000 tested, 2.4% active; also: % of control where 0% means no effect; nearly all actives have a fitted effect of over 60% in size
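Huh7 cells stably carrying NPC1 promoter–luciferase, plated in Opti-MEM with 10% FBS for 2 h, were exposed to compound in DMSO for 24 h at 37 °C; luciferase reagent was added for 10 min and luminescence read.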
Starred values were filed as active, the others as inactive; ? = inconclusive; · = no result shown; [ ] = another dose, or the depositor's remark. This is a sample that favours compounds with a hit; in the whole collection about 7.3% have one here. Calls follow the shape of the dose curve; as a rule, active = well fitted curve in the direction sought with a large enough effect; inconclusive = small, poorly fitted or top-dose-only effect, or another doubt; inactive = no such curve, though single readings can be large; an effect the other way counts as inactive or inconclusive. Potency is read from the fitted curve at half-maximal effect.

SMILES | SMN2 splice up | Rab9 promoter act | Luc counter | FLuc counter | ELG1 genotox | NPC1 prom act
CCCn1c(=S)[nH]c2ccccc2c1=O | 1.7% | -10.1% | -1.7% | 13.5µM* | -2.5% | -9.0%
Cc1cccnc1NC(=O)COc1ccc2c(c1)CCC2 | · | ? | · | 16.9µM* | 9.2µM* | ?
O=C(O)CNS(=O)(=O)Cc1ccccc1 | · | -16.0% | · | -1.6% | 0.3% | -1.5%
O=C(N/N=C/c1ccc(N2CCOCC2)cc1)c1ccc(O)cc1 | · | 15.2% | · | 23.9µM* | 1.1% | 11.6%
O=C(Nc1ccc(Br)cc1Cl)c1ccc2c(=O)n3c(nc2c1)CCC3 | · | 3.55µM* | · | 21.3µM* | 6.51µM* | 3.55µM*
CC(=O)c1cccc(OCc2cc(C(=O)N3C[C@H]4CC[C@H]3C4)no2)c1 | · | 2µM* | · | 9.53µM* | ? | 2.51µM*
COCCNC(=O)/C(C#N)=C/c1cc(C)n(-c2ccc(C)cc2)c1C | · | 1.58µM* | -7.2% | 0.953µM* | 4.11µM* | 1.58µM*
CC(=O)Nc1cccc(/C(C)=N/NC(=O)c2cc(-c3ccncc3)nc3ccccc23)c1 | · | 0.2% | · | ? | -3.3% | -2.1%
Cc1cc[n+](-c2[nH]c(=O)sc2/C=N/NC([S-])=Nc2ccccc2)cc1 | 3.7% | -4.7% | 0.9% | 1.5% | -1.4% | 1.4%
Cn1c(SCCOc2ccccc2Cl)nnc1-c1cccs1 | -5.0% | 3.1% | 6.2% | ? | 5.6% | -1.4%
CCc1cccc(NC(=O)c2ccc3c(=O)n4c(nc3c2)CCCCC4)c1 | · | 22.5% | · | 13.5µM* | -7.8% | ?
COc1cc(/C=N/N(C)C)cc(Br)c1O | · | -7.1% | · | -0.6% | -2.2% | -4.5%
COc1ccc(NS(=O)(=O)c2cc(Br)cc3c2N(C(C)=O)CC3)cc1 | · | -15.4% | · | 1.4% | -4.2% | -36.9%
O=C(c1ccc([N+](=O)[O-])o1)N1CCN(c2nc3ccc(F)cc3s2)CC1 | · | 15.9% | · | 5.5% | -3.6% | -5.7%
O=C(COC(=O)c1ccccc1Nc1ccccc1F)c1ccccc1 | · | -0.8% | · | ? | 7.7% | -2.7%
COC(=O)c1ccccc1NC(=O)CCc1c(C)nc2cc(-c3ccc(Cl)cc3)nn2c1C | -32.2% | · | · | ? | · | ·
CCCSc1nc2c3c(sc2c(=O)[nH]1)CC(C)(CC)OC3 (centres undefined) | 9.2% | 2.9% | 3.7% | 5.36µM* | 4.0% | 5.3%
O=C(Nc1ccccc1Cl)C1CC(=O)N(Cc2ccco2)C1 (centres undefined) | · | -2.1% | · | -0.3% | -0.2% | -0.2%
COc1ccc(NC(=O)/C(C#N)=C/c2ccc(C)o2)cc1 | 12.6µM* | · | · | 2.69µM* | · | ·
CCOc1ccc(NC(=O)c2cnccn2)cc1 | 2.51µM* | 1.26µM* | -24.2% | 5.36µM* | ? | 2µM*
CCOc1ccc(CNC(=O)C2CCN(C(=O)c3ccc(-n4ccc5ccccc54)s3)CC2)cc1 | · | · | · | -11.2% | · | ·
Cc1cc(C)cc(N(CCC#N)C(=O)COC(=O)Cn2[nH]c(=O)c3ccccc3c2=O)c1 | · | · | · | · | -2.1% | ·
CC(=O)c1cccc(OCc2cc(C(=O)N(C)CCC3CCOCC3)no2)c1 | · | ? | · | 16.9µM* | 15.3% | 26.1%
COc1ccc(C(=O)Nc2cnn(Cc3c(F)cccc3Cl)c2)cc1OC | · | 16.1% | · | 19µM* | 5.4% | 18.9%
Cc1c(-c2nc(-c3ccccc3)no2)nnn1-c1ccc(F)c(Cl)c1 | · | · | · | -3.4% | · | ·
SMILES | SMN2 splice up | Rab9 promoter act | Luc counter | FLuc counter | ELG1 genotox | NPC1 prom act
COc1cccc(NC(=O)Nc2cc(-c3cn4cccnc4n3)ccc2C)c1 | 11.5% | · | · | -14.5% | · | ·
COc1ccccc1C(=O)Nc1ccncc1 | · | -3.5% | · | 5.9% | 0.2% | -1.5%
O=C(O)c1cc(=O)[nH]c(=S)[nH]1 | -6.5%[9.22 µM] | · | -2.8%[7.66 µM] | · | · | ·
O=C(CSCc1c(Cl)cccc1Cl)Nc1ccc2c(c1)OCCO2 | 18.4% | 8.1% | 1.0% | 16.9µM* | 11.8% | 13.0%
CCOc1ccc2nc(N3CCCC(C(=O)Nc4cccc(Cl)c4C)C3)sc2c1 (centres undefined) | 7.94µM* | · | · | 3.38µM* | · | ·
COCCCNC(=S)NNC(=O)c1ccc(C(C)(C)C)cc1 | · | -1.6% | · | -3.9% | -4.2% | -2.1%
CC(C)CCNC(=O)c1c[nH]c2ccc(S(=O)(=O)N3CCC4(CC3)OCCO4)cc2c1=O | -7.6% | 2.3% | 1.2% | 1.0% | -1.0% | 1.0%
Cc1nc2ccccc2c2oc(C(=O)Nc3ccc(C(C)C)cc3)cc12 | -42.1% | -3.1% | 0.7% | -11.0% | -4.5% | -8.6%
OC(COCC1COc2ccccc2O1)CN1CCN(c2ccccc2F)CC1 (centres undefined) | -17.1% | -0.1% | 4.1% | -0.7% | -3.1% | -4.7%
CCOc1ccc(NC(=O)c2cccs2)c([N+](=O)[O-])c1 | 7.08µM* | 1.58µM* | -0.6% | ? | ? | ?
COc1ccc(/C=N/OCC(=O)Nc2nc3ccccc3s2)cc1OC | -24.7% | -7.8% | -29.9% | -17.4% | 4.4% | -0.3%
Cc1ccc(C(=O)NCCc2cccc(Cl)c2)cc1[N+](=O)[O-] | 23.8% | 25.5% | -1.7% | 26.9µM* | 13.4% | 22.4%
Cc1cc(C(=O)COC(=O)COc2ccccc2C#N)c(C)n1CC1CCCO1 (centres undefined) | · | 1.2% | · | 3.01µM* | 1.4% | -3.1%
O=C(Nc1ccc2ccccc2c1)c1cc(F)c(F)cc1Cl | · | ? | · | 3.38µM* | ? | 2µM*
COc1ccccc1C(=O)Nc1ccc(Br)c2cccnc12 | · | 9.5% | · | 12µM* | -6.8% | 13.9%
C1=C(c2ccc(-c3ccccc3)cc2)Nc2ncnn2C1c1ccco1 (centres undefined) | 23.8% | 3.16µM* | -6.7% | 21.3µM* | 9.7% | 2.82µM*
C[C@@H]1C[C@H](O)c2cc(Cl)ccc2N1 | 9.5% | 1.5% | -1.9% | -1.7% | 1.0% | -1.8%

Source: PubChem (National Center for Advancing Translational Sciences (NCATS))
